# Assay outcomes from PubChem.
# Hits are enriched below; roughly 1.1% of the tested compounds scored in any of these assays.
# NCOA1 inh = human NCOA1 inhibition. Q15788. HEK293 GAL4-SRC1 luciferase reporter, luminescence. inhibition, % at 3.6 µM. actives 0.12% (n = 360,000);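 active means inhibition above the campaign mean plus 3 SD, with each screening campaign given its own cutoff, cut at about 60% in these data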;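 further: 0% = DMSO treated cells and 100% = gossypol at 36 µM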
# LRH-1 inv ag = suppresses constitutive activity of human LRH-1 | actives 0.13% (n = 360,000) | inhibition, % at 3.6 µM | O00482 | HEK293T StAR-luciferase reporter, LRH-1 transfected, 24 h | AID 602396;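 active means inhibition above the mean inhibition of all tested compounds plus 3 SD, cut at about 73% in these data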;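 further: 0% = DMSO wells and 100% = reporter-only cells lacking LRH-1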
# NCOA3 inh = inhibitors of human steroid receptor coactivator 3 (SRC3). inhibition, % at 3.6 µM. actives 0.17% (n = 360,000). HEK293 GAL4-SRC3 luciferase reporter, luminescence;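 active means inhibition above a per-campaign cutoff, the mean of all compounds plus 3 SD, cut at about 60% in these data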;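 further: 0% = DMSO-treated cells and 100% = gossypol-treated cells at 36 µM; higher means less SRC3-driven luciferase light from the GAL4 reporter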
# SRC2 inh = human SRC2 (NCOA2) inhibition. Q15596. HEK293 GAL4-SRC2 luciferase reporter, luminescence. inhibition, % at 9 µM. actives 0.17% (n = 370,000);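 active means inhibition above the mean inhibition of all tested compounds plus 3 SD, set per campaign, cut at about 52% in these data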;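 further: 0% = DMSO treated cells and 100% = cells given Gossypol at 36 µM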
# GalR3 antag = antagonists of human GalR3; O60755; HEK293 GalR3-CNG cAMP membrane potential fluorescence; galR3 body fused to GalR1 C-terminus; inhibition, % at 3 µM; actives 0.44% (n = 360,000); AID 651719;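 active means inhibition above the screen-wide average plus 3 SD, cut at about 13% in these data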;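 further: forskolin and galanin both at EC90 stimulate the cells; cAMP rise reported by CNG channel membrane potential dye signal; 0% = forskolin plus galanin with DMSO and 100% = forskolin alone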
# Target sequence (O60755 1-299 limits assumed): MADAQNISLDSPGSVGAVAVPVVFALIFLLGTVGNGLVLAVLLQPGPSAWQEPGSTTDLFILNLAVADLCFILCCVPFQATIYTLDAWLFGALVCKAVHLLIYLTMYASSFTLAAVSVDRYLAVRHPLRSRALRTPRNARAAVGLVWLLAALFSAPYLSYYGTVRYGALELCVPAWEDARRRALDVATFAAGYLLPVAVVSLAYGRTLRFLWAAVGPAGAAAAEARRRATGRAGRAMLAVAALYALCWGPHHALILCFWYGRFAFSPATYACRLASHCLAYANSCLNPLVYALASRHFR
# COUP-TFII inh = blocks human COUP-TFII nuclear receptor; inhibition, % at 8.6 µM; actives 0.7% (n = 370,000); HEK293T NGFI-A luciferase reporter, luminescence; P24468;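 active means inhibition above a per-plate cutoff, mean inhibition of test wells between control levels plus 3 SD, cut at about 38% in these data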;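 further: cells cotransfected with COUP-TFII expression vector driving the NGFI-A reporter; 0% = median of COUP-TF2 test wells and 100% = reporter-only cells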
# Target sequence (P24468 whole entry, looked up): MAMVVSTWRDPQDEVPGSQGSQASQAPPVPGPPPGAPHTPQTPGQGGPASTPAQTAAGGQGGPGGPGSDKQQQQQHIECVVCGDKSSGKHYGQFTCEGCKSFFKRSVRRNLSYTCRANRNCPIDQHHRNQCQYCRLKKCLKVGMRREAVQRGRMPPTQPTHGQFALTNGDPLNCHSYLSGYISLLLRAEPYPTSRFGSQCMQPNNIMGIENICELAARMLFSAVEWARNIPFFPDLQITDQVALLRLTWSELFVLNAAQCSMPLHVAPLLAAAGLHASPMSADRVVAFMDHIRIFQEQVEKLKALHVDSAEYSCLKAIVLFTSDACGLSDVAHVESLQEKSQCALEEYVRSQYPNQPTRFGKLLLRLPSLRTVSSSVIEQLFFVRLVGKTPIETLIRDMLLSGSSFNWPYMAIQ
# VP16 Luc counter = VP16 inhibition counter-screen for COUP-TFII. shares compounds with COUP-TFII inh. HEK293 Gal4-VP16 luciferase reporter, luminescence. inhibition, % at 8.5 µM. actives 25% (n = 2,500). AID 687007; in the data active means inhibition above about 13%
# NR2F2 inh conf = COUP-TFII (NR2F2) inhibition, confirmation assay; HEK293 NGFI-A luciferase reporter, luminescence; inhibition, % at 8.5 µM; actives 45% (n = 2,500); shares compounds with COUP-TFII inh;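 active means mean inhibition over three repeats above a set limit taken from the earlier primary screen, cut at about 38% in these data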;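 further: 100% = cells given the luciferase reporter alone without the COUP-TF2 vector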
# * hit, by the source's call; / = not tested or not shown.
SMILES,NCOA1 inh,LRH-1 inv ag,NCOA3 inh,SRC2 inh,GalR3 antag,COUP-TFII inh,VP16 Luc counter,NR2F2 inh conf
O=C(CN1C(=O)c2ccccc2S1(=O)=O)c1ccc(F)cc1,13.7,-15.9,46.0,32.4,0.1,39.6*,-22.7,13.6
CCN(CC)S(=O)(=O)c1cccc(NC(=O)CC2CCCC2)c1,-5.7,9.4,3.5,-0.6,-8.4,-0.4,/,/
COC(=O)CCS(=O)(=O)c1nc(-c2ccccc2)cc(C(F)(F)F)n1,-28.8,-54.7,-54.6,/,/,/,/,/
COc1cc(C(=O)NCc2ccccc2)ccc1OC(F)F,-1.1,0.3,-0.2,14.2,-5.8,7.2,/,/
CN(Cc1ccccc1)C(=O)c1cccc(NC(=O)Cc2ccc(NC(=O)C3CCN(C(=O)CCc4ccccc4)CC3)cc2)c1,15.3,6.9,8.0,31.3,-3.7,69.8*,5.3,42.6*
Cc1ccc(-n2ncc3c(NCc4cccnc4)ncnc32)c(C)c1,19.8,17.2,21.0,18.5,-2.8,40.8*,-11.9,23.6
O=C(C1CCCN(S(=O)(=O)c2cccc3nsnc23)C1)N1CCCCCC1 (stereo not drawn),-22.6,-7.2,1.9,14.5,-0.3,6.3,/,/
CC(C)c1nc(Cl)c(C#N)c2c1COC(C)(C)C2,0.6,3.8,-13.1,14.3,-3.2,-0.6,/,/
COC(=O)c1sccc1NC(=O)CSc1cccc(Cl)c1Cl,-28.7,-27.4,5.4,10.0,0.3,7.8,/,/
Cc1c(C(=O)Nc2ccccc2F)cnn1-c1ccccc1,-88.3,-149.4,-111.5,-24.2,-9.3,-17.1,/,/
COc1cc2c(cc1OC)C(c1ccccc1C(F)(F)F)CC(=O)N2 (stereo not drawn),12.2,-5.0,5.9,5.0,-6.6,8.7,/,/
CSCCC(NC(=O)c1ccccc1)C(=O)NNC(=O)c1ccccc1 (stereo not drawn),-14.5,0.2,16.8,12.4,-7.6,11.0,/,/
CC(=O)Oc1c(Cl)cc(N(C(C)=O)S(=O)(=O)c2ccccc2)c2ccccc12,20.1,25.5,25.7,30.5,-1.6,53.0*,27.8*,28.4
Cc1sc2ncn(CC(=O)NCCCN3CCC(C)CC3)c(=O)c2c1S(=O)(=O)N1CCC(C)CC1,4.7,6.1,-9.4,-9.8,-5.1,-10.8,/,/
CN(C(=O)c1cccc(NC(=O)Cc2ccc(NC(=O)C3CCCN(C(=O)CCc4ccccc4)C3)cc2)c1)C1CCCCC1 (stereo not drawn),34.5,48.5,6.4,23.0,-9.1,77.3*,-0.5,62.1*
CCOCCCNc1ncnc2c1[nH]c1ccccc12,-2.3,5.5,1.5,13.9,-0.4,36.2,/,/
Cc1ccc(S(=O)(=O)N2CCSC2)cc1C,-0.3,5.8,24.8,-22.1,-2.6,-8.8,/,/
O=C(OCC12CC3CC(CC(C3)C1)C2)c1ccc(NCc2cc(O)ccc2O)cc1,18.3,65.1,72.7*,84.6*,1.8,79.7*,78.9*,99.4*
CC(C)Nc1ncnc2ccc(Br)cc12,66.1*,47.2,62.2*,46.4,-5.0,52.9*,19.0*,45.3*
Cc1[nH]c2ccccc2c1/C=N/Nc1nncn1N,-32.5,-21.5,-34.0,17.1,-3.3,91.7*,-69.6,-34.7
O=C1C2C3C=CC(C3)C2C(=O)N1c1ccc(N2CCN(c3ccccn3)CC2)c([N+](=O)[O-])c1 (stereo not drawn),11.9,25.0,27.9,4.8,-2.2,42.0*,1.2,25.4
N#CCC(=O)Nc1ccc(C(=O)OCC(=O)C23CC4CC(CC(C4)C2)C3)cc1,10.4,4.3,-17.8,14.0,-4.6,-6.0,/,/
COc1ccc(N(Cc2ccccc2)C(=O)CSc2nnc(Cn3nnc4ccccc43)o2)cc1,-32.7,10.3,23.8,-2.4,-5.7,12.2,/,/
O=C(c1ccncc1)c1ccc(N2CCN(C3CC(=O)N(Cc4cccs4)C3=O)CC2)cc1 (stereo not drawn),13.7,14.2,1.4,28.5,-5.8,38.3*,3.1,23.1
COc1ccccc1CNC(=O)c1ccc(OC(F)F)c(OC)c1,-3.0,14.4,14.9,-5.9,-2.5,13.1,/,/
SMILES,NCOA1 inh,LRH-1 inv ag,NCOA3 inh,SRC2 inh,GalR3 antag,COUP-TFII inh,VP16 Luc counter,NR2F2 inh conf
CC(C)(C)c1ccc(-c2noc(CCC(N)=O)n2)cc1,51.3,76.3*,59.1,83.2*,-3.6,84.9*,72.4*,88.3*
CCOC(=O)C1CCN(C(=O)C(C)N(c2ccc(Oc3ccccc3)cc2)S(C)(=O)=O)CC1 (stereo not drawn),6.8,28.2,16.2,25.9,4.3,45.4*,-2.8,21.2
Cc1ccc(Cc2c(-c3ccco3)nc3c4ccccc4ccn23)cc1,25.2,38.0,-0.6,-18.0,-3.2,40.8*,-107.0,19.1
O=C(OC12CCCN(C1)/C(=C/c1ccncc1)C2)c1ccccc1 (stereo not drawn),/,/,/,7.0,/,44.6*,12.4,35.8
NS(=O)(=O)c1ccc(CCNC(=O)COC(=O)CCc2ccccc2)cc1,-6.8,3.8,6.0,9.1,-5.3,-19.0,/,/
CC1CC(C)C[N+](=C2C=C(N3CCCC3)CC(C)(C)C2)C1 (stereo not drawn),33.6,65.2,53.9,-1.1,28.5*,62.3*,15.1*,59.0*
CC(C)C1N=C(c2ccc3c(c2)OCO3)CC(c2ccccc2O)N1 (stereo not drawn),-46.3,-35.5,-39.1,-63.4,-1.4,-27.7,/,/
Cc1cc(N2CCN(C(=O)OC(C)(C)C)C[C@@H]2C)ccc1N1CCN(Cc2ccccc2)[C@H](C)C1,/,/,/,19.0,-5.1,23.5,/,/
O=C(Nc1ccccc1NS(=O)(=O)c1ccc(F)cc1)C1CCCC1,2.5,0.8,17.9,5.8,9.1,-4.6,/,/
COc1ccccc1N(CC(=O)N(CC(C)C)CC(C)C)S(=O)(=O)c1cccs1,-11.7,8.0,17.1,-12.5,-7.5,-1.9,/,/
COc1ccc(-c2nc(CS(=O)CC(=O)NCc3ccco3)c(C)o2)cc1 (stereo not drawn),-9.3,15.9,-28.1,-25.0,/,6.9,/,/
O=C(CN1C(=O)c2ccccc2S1(=O)=O)c1ccc2c(c1)OCCCO2,92.9*,93.3*,92.9*,92.6*,-1.3,100.1*,92.8*,108.8*
CC(C)(C)c1ccc(-c2noc(CCC(=O)NCC3CCCO3)n2)cc1 (stereo not drawn),22.4,40.3,19.9,58.6*,-1.7,75.4*,26.1*,60.5*
C=C1C[C@@H]2C[C@@H]2CN(S(=O)(=O)c2ccc(C)cc2)[C@@H]1COCc1ccccc1,/,18.9,/,-15.9,-0.8,40.3*,-7.6,6.1
COc1ccc(-c2csc(NC(=O)C3=NN(c4ccccc4)C(=O)CC3)n2)cc1,16.7,6.7,18.0,5.1,-2.3,49.4*,-25.4,19.4
